TRPML1 blocker – qHTS for Inhibitors of the Human Mucolipin Transient Receptor Potential 1 (TRPML1); AID 624415, 2012; 0.02% of 390,000 active; activity change, negative = inhibition, % (test concentration not listed); TRPML1-inducible cells, Ca2+ dye fluorescence, FDSS; stronger effect = lower value; inhibition of EC80 agonist-evoked calcium signal; in the data active means activity change below about -50%; inconclusive means between about -30% and that limit;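 further: stimulus is agonist 54-4 at its EC80 concentration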
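Calcium fluorescence in TRPML1-DL cells induced overnight with Tet: a 110 s read after compound pin addition, then a 110 s antagonist read after challenge with 54-4 at 4 uM final (EC80).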
EPAC2 antagonist – qHTS for Antagonist of cAMP-regulated guanine nucleotide exchange factor 2 (EPAC2): primary screen | Potency, µM (highest dose often 114 µM), actives largely listed as inhibitors | AID 720708, 2013 | EPAC2 GEF exchange of Rap1B-BODIPY-GDP, fluorescence | Rap guanine nucleotide exchange factor 4 (Homo sapiens), Q8WZA2 | 0.18% of 360,000 active; further: nearly all actives have a fitted effect of over 45% in size
Target sequence (Q8WZA2 whole entry, looked up): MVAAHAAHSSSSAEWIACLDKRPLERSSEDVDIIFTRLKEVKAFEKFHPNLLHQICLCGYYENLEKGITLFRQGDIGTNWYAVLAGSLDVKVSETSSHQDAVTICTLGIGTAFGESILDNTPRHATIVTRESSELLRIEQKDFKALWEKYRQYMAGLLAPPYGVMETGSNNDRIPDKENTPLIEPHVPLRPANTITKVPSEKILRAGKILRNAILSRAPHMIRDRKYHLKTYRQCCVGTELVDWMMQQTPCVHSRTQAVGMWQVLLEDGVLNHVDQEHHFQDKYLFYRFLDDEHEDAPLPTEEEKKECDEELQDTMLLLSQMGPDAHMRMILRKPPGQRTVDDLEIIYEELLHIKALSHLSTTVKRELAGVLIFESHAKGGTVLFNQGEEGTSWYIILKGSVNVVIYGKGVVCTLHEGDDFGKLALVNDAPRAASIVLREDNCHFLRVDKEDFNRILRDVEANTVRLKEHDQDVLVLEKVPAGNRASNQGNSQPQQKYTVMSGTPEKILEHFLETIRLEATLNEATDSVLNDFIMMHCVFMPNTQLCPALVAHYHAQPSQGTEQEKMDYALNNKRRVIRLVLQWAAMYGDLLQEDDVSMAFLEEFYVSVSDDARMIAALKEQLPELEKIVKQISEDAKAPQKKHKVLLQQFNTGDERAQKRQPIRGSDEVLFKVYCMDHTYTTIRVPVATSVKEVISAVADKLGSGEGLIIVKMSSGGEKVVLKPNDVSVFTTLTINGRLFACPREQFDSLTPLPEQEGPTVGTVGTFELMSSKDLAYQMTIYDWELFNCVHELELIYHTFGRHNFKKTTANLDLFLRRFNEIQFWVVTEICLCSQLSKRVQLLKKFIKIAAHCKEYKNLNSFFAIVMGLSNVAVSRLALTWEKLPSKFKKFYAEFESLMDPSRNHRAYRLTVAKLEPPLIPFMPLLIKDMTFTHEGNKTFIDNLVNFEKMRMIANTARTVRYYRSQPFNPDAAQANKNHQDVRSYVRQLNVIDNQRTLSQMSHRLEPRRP
EPAC2 ag – qHTS for Agonist of cAMP-regulated guanine nucleotide exchange factor 4 (EPAC2): primary screen; Potency, µM (top dose mostly 154 µM), usual class: activators; 0.079% of 360,000 active; EPAC2 activation, biochemical qHTS; response scale: 100% = 6.5 mM cAMP response; AID 720711, 2013; further: nearly all actives have a fitted effect of over 50% in size
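Compounds were titrated in qHTS against a Rap1B-BODIPY-GDP (250 nM) complex with EPAC2 (100 nM) and GDP (50 uM). BODIPY-GDP release tracked at 480/540 nm over 30 min at room temperature, normalized to 6.5 mM cAMP.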
EPAC1 ag – qHTS for Agonist of cAMP-regulated guanine nucleotide exchange factor 3 (EPAC1): primary screen. EPAC1 agonist qHTS, biochemical assay; response scale: 100% = response to 6.5 mM cAMP. Potency, µM (doses to about 154 µM), most hits filed as activators. 0.073% of 360,000 active. AID 720707, 2013; further: nearly all actives have a fitted effect of over 60% in size
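Read-out is the fluorescence drop as BODIPY-GDP leaves Rap1B (480 nm excitation, 540 nm emission), recorded every 5 minutes over 30 minutes. Reactions held 100 nM EPAC1, 250 nM Rap1B–BODIPY-GDP and 50 uM GDP, with 6.5 mM cAMP setting full activation.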
EPAC1 antagonist – qHTS for Antagonist of cAMP-regulated guanine nucleotide exchange factor 3 (EPAC1): primary screen | 0.14% of 360,000 active | AID 720709, 2013 | EPAC1 GEF assay, Rap1b-BODIPY-GDP exchange fluorescence | Rap guanine nucleotide exchange factor 3 (Homo sapiens), O95398 | Potency, µM (series often up to 115 µM), hits mostly inhibitors; further: nearly all actives have a fitted effect of over 50% in size
TRPML1 ag – qHTS for Agonists of the Human Mucolipin Transient Receptor Potential 1 (TRPML1) | Mucolipin-1 (Homo sapiens), Q9GZU1 | TRPML1-expressing cells, Ca2+ dye fluorescence, FDSS | activation, % (concentration not given with the values) | 0.12% of 410,000 active; in the data active means activation above about 50%; inconclusive means mostly about 30% to 49%
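In this qHTS format, compounds were pin-transferred onto Ca8-dye-loaded TRPML1-DL cells induced with Tet overnight, and intracellular Ca2+ fluorescence was recorded kinetically for 110 s after a 10 s baseline. A subsequent 4uM final 54-4 (EC80) addition followed by a second 110 s read served as the antagonist phase.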
Each line names hits and unclear results; the compound was inactive in the other large screens. Compounds with a hit are over-represented: about 0.4% of the library has one in this group of screens. Unless noted, the call rests on the fitted dose curve; in most records, active means well fitted curve in the direction sought with a large enough effect; inconclusive means small, poorly fitted or top-dose-only effect, or another doubt; inactive means no such curve, though single readings can be large; an effect the other way counts as inactive or inconclusive.

Oc1ccccc1C=Nc1cccc2ccccc12	none (no result: TRPML1 blocker, TRPML1 ag)
COCCn1c(-c2ccc(OC)cc2)nc2ccccc21	none
COC(=O)[C@H](Cc1ccccc1)N(C)S(=O)(=O)c1cccc(S(=O)(=O)N(C)[C@@H](Cc2ccccc2)C(=O)OC)c1	none
COc1ccc(NC(=O)c2cccnc2NCCc2ccccc2)cc1	EPAC2 ag 32µM, EPAC1 ag 56µM
Cc1ccc(NC2C(=O)NC(=O)NC2=O)cc1	EPAC2 antagonist inconclusive, EPAC1 antagonist 79µM
CCCOc1ccc(/C=C/c2[nH]c(=O)[nH]c(=O)c2[N+](=O)[O-])cc1OCC	none
COc1ccc(C(c2c(C)[nH]n(C(N)=S)c2=O)C(C#N)C#N)cc1 (configuration not stated)	none
CCOC(=O)c1c(CSc2ccccc2)n(C)c2cc(Br)c(OCC(O)CNC(CO)(CO)CO)cc12 (configuration not stated)	EPAC2 antagonist 40µM, EPAC2 ag inconclusive
CC(CCC(C)C(C)(C)C)[C@@H]1CC[C@H]2C3C[C@H](OS(O)(=S)=S)[C@H]4C[C@H](OS(O)(=S)=S)[C@@H](OS(O)(=S)=S)C[C@]4(C)[C@H]3CC[C@]12C (some centres not stated) (tested in a mixture with another compound)	EPAC2 antagonist 20µM, EPAC1 antagonist 16µM
Cc1ccc2c(CC(=O)N(Cc3cccc(Cl)c3)C3CCS(=O)(=O)C3)coc2c1 (configuration not stated)	none (no result: EPAC2 antagonist, EPAC2 ag, EPAC1 ag, EPAC1 antagonist)
O=C(Nc1ccccc1Cl)c1ccccc1Oc1ccc(C(F)(F)F)cc1[N+](=O)[O-]	TRPML1 ag 55
Cc1nc2ccccc2n2c(O)c(CC(=O)O)cc12	EPAC2 ag 112µM, EPAC1 ag inconclusive
Cc1nc2ccccc2n1CCC(=O)O	none
COc1cc(/C=C2/C(=N)N3C(=NC2=O)SN=C3S(C)(=O)=O)ccc1OS(=O)(=O)c1ccc(C)cc1	EPAC2 antagonist inconclusive, EPAC1 antagonist 50µM
Cc1ccc(S(=O)(=O)N2CCN(c3nc(-n4ccnn4)nc4ccccc34)CC2)cc1	none (no result: TRPML1 blocker, EPAC2 antagonist, EPAC2 ag, EPAC1 ag, EPAC1 antagonist)
O=C(NCCS(=O)(=O)N1CCN(c2cccc(Cl)c2)CC1)c1ccc2c(c1)OCO2	EPAC1 ag 35µM
Cc1ccc(NS(=O)(=O)c2cccc3cccnc23)c(Br)c1	none
COc1ccc(S(=O)(=O)N2CCOC23CCN(S(=O)(=O)c2cccs2)CC3)cc1	EPAC1 ag 56µM
Oc1ccc(Cl)cc1CNc1cccc2cccnc12	EPAC2 antagonist 56µM
COc1ccc(F)c(Cn2cnc3c(cnn3C(C)(C)C)c2=O)c1Cl	none (no result: EPAC2 antagonist, EPAC2 ag, EPAC1 ag, EPAC1 antagonist)
O=[N+]([O-])c1ccc(/C=C2\C=C(C(O)c3ccc([N+](=O)[O-])cc3)c3ccccc32)cc1 (configuration not stated)	none (no result: TRPML1 blocker, EPAC2 antagonist, EPAC2 ag, EPAC1 ag, EPAC1 antagonist)
CCOC(=O)COc1ccc(Br)cc1/C=C\c1[nH]c(=O)[nH]c(=O)c1[N+](=O)[O-]	EPAC1 antagonist inconclusive
CCCCCc1c2c(cc(O)c1C(=O)O)OC(=O)c1c(cc(OC)cc1C(=O)CCCC)O2	EPAC2 antagonist 50µM, EPAC1 antagonist 50µM
O=C1NC(=S)S/C1=C\c1coc2ccc(O)cc2c1=O	EPAC2 antagonist 35µM, EPAC1 antagonist 56µM (no result: TRPML1 blocker, TRPML1 ag)
COc1cccc(/C=N/Nc2ccc(S(=O)(=O)O)cc2)c1O	none
CCOc1ccc(/C=C2\SC(=S)NC2=O)cc1OC	EPAC2 antagonist 13µM, EPAC1 antagonist inconclusive
COc1ccc(S(=O)(=O)N2CCC3(CC2)OCCN3S(=O)(=O)c2ccc(OC)cc2)cc1	none
CCN(CC)/[N+]([O-])=N/Oc1ccc([N+](=O)[O-])cc1[N+](=O)[O-]	none (no result: EPAC2 antagonist, EPAC2 ag, EPAC1 ag, EPAC1 antagonist)
CC(C)C(=O)NC(c1ccccc1)c1cc([N+](=O)[O-])c2cccnc2c1O (configuration not stated)	EPAC1 antagonist 56µM

Bioassay records deposited in PubChem BioAssay by National Center for Advancing Translational Sciences (NCATS).
